According to PubChem BioAssay:
Where “and” joins values, the source holds several entries; their conditions need not be identical. Equal entries are not always repeated.

Assay: LFS_MB_P medulloblastoma growth inhibition, cell-based, chromothripsis tumors, cisplatin or BGB combos (AID 1671449);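 also: cells exposed for 96 hours; 0% = vehicle DMSO and 100% = killing by high DMSO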
Settings: LFS_MB_P medulloblastoma cells, measured here: combination with BGB IC40, at 0.05 µM
Work on `COc1ccccc1S(=O)(=O)Nc1ccc2c(c1)CN(C)C(=O)N2` yielded an inhibition of -41.2%.
With `Cc1cc(C#N)cc(C)c1Oc1nc(Nc2ccc(C#N)cc2)nc(N)c1Br` the inhibition was -26%.
Work on `Nc1ncn(C2OC(CO)C(O)C2O)c(=O)n1` (configuration not stated) yielded an inhibition of -0.515%.
Work on `Cc1cc(C)c(Nc2ccnc(Nc3ccc(C#N)cc3)n2)c(C)c1` yielded an inhibition of -34.5%.
In the case of `COc1ccc(CC(N)C(=O)NC2C(CO)OC(n3cnc4c(N(C)C)ncnc43)C2O)cc1` (configuration not stated), the inhibition is reported as -25.1% and 4.36%.
In the case of `O=c1ccn(C2OC(CO)C(O)C2O)c(=O)[nH]1` (configuration not stated), the inhibition is reported as 17.3% and -34.8%.
In the case of `CC=C1NC(=O)C2CSSCCC=CC(CC(=O)NC(C(C)C)C(=O)N2)OC(=O)C(C(C)C)NC1=O` (configuration not stated), the inhibition is reported as 74.1% and 67.4%.
In the case of `CN(C)CC(=O)Nc1ccc2[nH]c(=O)c3ccccc3c2c1`, the inhibition is reported as -14.8% and -27.5% and -40.5%.
With `CC1OC(n2cc(F)c(=O)[nH]c2=O)C(O)C1O` (configuration not stated) the inhibition was -29.6%.
For `Nc1ccn(C2OC(CO)C(O)C2(F)F)c(=O)n1` (configuration not stated), the inhibition was -22.1% and -15.3% and -25.2%.
For `Cc1cn(C2CC(N=[N+]=[N-])C(CO)O2)c(=O)[nH]c1=O` (configuration not stated), the inhibition was -24.2% and -22.6%.
With `CC(C=CC(=O)NO)=CC(C)C(=O)c1ccc(N(C)C)cc1` (configuration not stated) the inhibition was -37.3%.
In the case of `NC(=S)NN=Cc1ncccc1N`, the inhibition is reported as -3.08%.
Molecule `CC(C)(C#N)c1ccc(N2C(=O)OCc3cnc4ccc(-c5cnc6ccccc6c5)cc4c32)cc1` has an inhibition of -37.9%.
Work on `CC1CN(c2c(F)c(N)c3c(=O)c(C(=O)O)cn(C4CC4)c3c2F)CC(C)N1` (configuration not stated) yielded an inhibition of -15.2%.
In the case of `CCCCN(Cc1ccc(C(=O)NO)cc1)C(=O)Nc1ccccc1`, the inhibition is reported as 40.8% and 5.09%.
For `O=c1[nH]cnc2c1ncn2C1OC(CO)C(O)C1O` (configuration not stated), the inhibition was -34.2% and -41.2%.
Molecule `Cc1cc(C=CC#N)cc(C)c1Nc1ccnc(Nc2ccc(C#N)cc2)n1` has an inhibition of -24.8%.
Work on `CC(Oc1cc(-c2cnn(C3CCNCC3)c2)cnc1N)c1c(Cl)ccc(F)c1Cl` (configuration not stated) yielded an inhibition of -10.8%.
Work on `O=C(O)c1cc2cccc([N+](=O)[O-])c2[nH]1` yielded an inhibition of -15.1%.
`O=c1[nH]c(=O)n(C2CC(O)C(CO)O2)cc1I` (configuration not stated) gave an inhibition of 12.9%.

Same assay, conditions: LFS_MB_P medulloblastoma cells, measured here: combination with cisplatin, at 0.5 µM, stronger effect = higher value
Work on `COc1ccccc1S(=O)(=O)Nc1ccc2c(c1)CN(C)C(=O)N2` yielded an inhibition of -73.8%.
For `Cc1cc(C#N)cc(C)c1Oc1nc(Nc2ccc(C#N)cc2)nc(N)c1Br`, the inhibition was -19.3%.
Work on `Nc1ncn(C2OC(CO)C(O)C2O)c(=O)n1` (configuration not stated) yielded an inhibition of -8.35%.
With `Cc1cc(C)c(Nc2ccnc(Nc3ccc(C#N)cc3)n2)c(C)c1` the inhibition was -3.17%.
With `COc1ccc(CC(N)C(=O)NC2C(CO)OC(n3cnc4c(N(C)C)ncnc43)C2O)cc1` (configuration not stated) the inhibition was -20.6% and 32.4%.
In the case of `O=c1ccn(C2OC(CO)C(O)C2O)c(=O)[nH]1` (configuration not stated), the inhibition is reported as 37.5% and 6.75%.
In the case of `CC=C1NC(=O)C2CSSCCC=CC(CC(=O)NC(C(C)C)C(=O)N2)OC(=O)C(C(C)C)NC1=O` (configuration not stated), the inhibition is reported as 10.9% and 123%.
For `CN(C)CC(=O)Nc1ccc2[nH]c(=O)c3ccccc3c2c1`, the inhibition was -45.3% and -39.5% and -30.4%.
For `CC1OC(n2cc(F)c(=O)[nH]c2=O)C(O)C1O` (configuration not stated), the inhibition was -29.8%.
In the case of `Nc1ccn(C2OC(CO)C(O)C2(F)F)c(=O)n1` (configuration not stated), the inhibition is reported as 91.7% and -25.4% and 35.7%.
With `Cc1cn(C2CC(N=[N+]=[N-])C(CO)O2)c(=O)[nH]c1=O` (configuration not stated) the inhibition was -21.8% and -53%.
`CC(C=CC(=O)NO)=CC(C)C(=O)c1ccc(N(C)C)cc1` (configuration not stated) showed an inhibition of 130%.
Work on `NC(=S)NN=Cc1ncccc1N` yielded an inhibition of -29.8%.
In the case of `CC(C)(C#N)c1ccc(N2C(=O)OCc3cnc4ccc(-c5cnc6ccccc6c5)cc4c32)cc1`, the inhibition is reported as -37.5%.
Work on `CC1CN(c2c(F)c(N)c3c(=O)c(C(=O)O)cn(C4CC4)c3c2F)CC(C)N1` (configuration not stated) yielded an inhibition of -6.19%.
For `CCCCN(Cc1ccc(C(=O)NO)cc1)C(=O)Nc1ccccc1`, the inhibition was -30.1% and 27.1%.
For `O=c1[nH]cnc2c1ncn2C1OC(CO)C(O)C1O` (configuration not stated), the inhibition was -24.2% and -36.9%.
In the case of `Cc1cc(C=CC#N)cc(C)c1Nc1ccnc(Nc2ccc(C#N)cc2)n1`, the inhibition is reported as -44.6%.
In the case of `CC(Oc1cc(-c2cnn(C3CCNCC3)c2)cnc1N)c1c(Cl)ccc(F)c1Cl` (configuration not stated), the inhibition is reported as -18.2%.
For `O=C(O)c1cc2cccc([N+](=O)[O-])c2[nH]1`, the inhibition was -30%.
`O=c1[nH]c(=O)n(C2CC(O)C(CO)O2)cc1I` (configuration not stated) gave an inhibition of -5.31%.
